Screening data deposited in PubChem by several laboratories.
Mtb bLac sens: beta-lactam sensitization of Mtb H37Rv | M. tuberculosis H37Rv growth with meropenem, percent inhibition | inhibition, % at 25 µM | 330,000 compounds, 0.27% hits | AID 434955; call rule not given here;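 note: growth measured after seven days incubation then overnight dye step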
MazEF act: activators of E. coli MazEF toxin-antitoxin RNase. P0AE70. FAM/BHQ RNA-DNA oligo cleavage fluorescence, 5 h. activation, % at 20 µM. 350,000 compounds, 0.32% hits. AID 504720; in the data active = activation above about 50%
Target sequence (P0AE70 whole entry, looked up): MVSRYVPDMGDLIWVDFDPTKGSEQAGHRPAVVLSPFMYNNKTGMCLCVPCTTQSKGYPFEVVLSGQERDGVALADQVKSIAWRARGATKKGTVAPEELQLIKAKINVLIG
3CLpro inhibitor: SARS-CoV 3CLpro protease inhibition; P0C6X7; recombinant SARS-CoV 3CLpro, quenched FRET peptide cleavage; inhibition, % at 6 µM; 290,000 compounds, 0.14% hits; AID 1706; in the data active = inhibition above about 12%
RN4220 kill: S. aureus RN4220 growth inhibition; 330,000 compounds, 0.33% hits; inhibition, % (test concentration not listed); OD600, 16 h; in the data active = inhibition above about 85%
ugtP null kill: kills S. aureus RN4220 lacking UgtP. S. aureus RN4220 ugtP deletion, OD600 growth, 16 h. growth inhibition, % (concentration not given with the values). 330,000 compounds, 0.54% hits; in the data active = growth inhibition above about 68%
CCHF vOTU inh-1: blocks the CCHF virus ovarian tumor domain protease | inhibition, % at 11.5 µM | 370,000 compounds, 0.55% hits | CCHFV vOTU protease, Pep-AMC fluorescence
CCHF vOTU inh-2: CCHFV vOTU protease inhibition, confirmation | shares compounds with CCHF vOTU inh-1 | Recombinant CCHFV vOTU, Pep-AMC fluorescence | inhibition, % at 11.5 µM | 1,900 compounds, 17% hits | AID 686976
A number is an active result; - = inactive; . = no result given; ! = not confirmed by another sample. Rows were chosen to be rich in hits. Some 1.3% of all compounds tested hit in one or more screens of this group. Cut-off read from the data, not from the text of the source, unless noted: active = inhibition above about 30%; inactive = the rest.

SMILES | Mtb bLac sens | MazEF act | 3CLpro inhibitor | RN4220 kill | ugtP null kill | CCHF vOTU inh-1 | CCHF vOTU inh-2
CN1C(=O)C2C(C=Cc3ccccc3)N3C(=O)CN(Cc4ccccn4)C(=O)[C@@]3(Cc3ccccc3)C2C1=O (some centres not stated) | . | . | . | - | - | . | .
COc1cc(/C=C(\C#N)C(N)=O)ccc1OCc1c(C)no[n+]1[O-] | - | - | - | - | - | - | .
COc1ccc(C(CNC(=O)C(=O)NC2CCCCC2)N2CCN(C)CC2)cc1 (configuration not stated) | - | - | . | - | - | 32 | -
COc1ccc(NC(=O)N(C)C[C@H]2OCCCC[C@@H](C)Oc3ccc(N(C)C)cc3C(=O)N([C@H](C)CO)C[C@@H]2C)cc1 | . | - | . | . | . | - | .
CC(=NNC(=O)c1ccc(Br)o1)C(C)C | . | . | . | - | - | . | .
CCCCOC(=O)CSc1nc2c(c(=O)[nH]c(=O)n2C)n1C/C=C(\C)Cl | - | - | - | - | - | 31 | -
CCN1C(=O)C2C(c3ccc(-c4cccc(Cl)c4)cc3)N[C@@](Cc3ccccc3)(C(=O)OC)C2C1=O (some centres not stated) | . | . | . | - | - | . | .
CCCCCCCCCC(=O)N[C@@H]1c2cc(OC)c(OC)cc2C[C@H]1O | . | - | . | - | - | 31 | -
CC1(C)CC(=O)C=C(Nc2ccc(Br)cn2)C1 | - | - | - | - | - | 31 | -
COC(=O)c1ccc(C2Nc3ccc(C(C)=NNC(=O)C(OC)c4ccccc4)cc3C3C=CCC32)cc1 (configuration not stated) | . | . | . | - | - | . | .
C[C@@H]1CCCCO[C@@H](CN(C)C(=O)Nc2ccccc2)[C@@H](C)CN([C@H](C)CO)C(=O)c2cc(N(C)C)ccc2O1 | . | - | . | . | . | 31 | -
Oc1c(Cl)c(Cl)c2ncccc2c1Cl | . | - | . | - | - | - | .
CC(=O)OC1CC[C@@]2(C)C(=CCC3C4CCC(C(C)=O)[C@@]4(C)CCC32)C1 (some centres not stated) | . | . | . | - | - | . | .
Cc1cc2cc(CN(Cc3ccco3)C(=S)NCC3CCCO3)c(=O)[nH]c2cc1C (configuration not stated) | - | - | - | - | - | 31 | -
COc1ccc(C=Nn2c(=O)[nH]c3c([nH]c4ccc(C)cc43)c2=O)cc1CN1CCOCC1 | . | . | . | - | - | . | .
Cc1cccc(COC[C@H](CC(C)C)N2CCN(C(=O)c3ccc(C(C)(C)C)cc3)CCC2=O)c1 | . | . | . | . | . | 30 | -
CC(C)CC(NC(=O)c1ccccc1)C(=O)NN=Cc1ccco1 (configuration not stated) | . | . | . | - | - | . | .
CC(=O)Nc1ccc(S(=O)(=O)NC2=C(N3CCN(c4ccc(F)cc4)CC3)C(=O)c3ccccc3C2=O)cc1 | - | - | - | - | - | 77 | 69
Nn1cnnc1N/N=C\c1ccc(-c2ccccc2[N+](=O)[O-])o1 | . | - | - | . | . | 97 | -
CC(C)C[C@@H](COCc1ccc(F)cc1)N1CCN(C(=O)c2cccc(C(F)(F)F)c2)CCC1=O | . | . | . | . | . | 31 | -
C[C@@H]1CCCCO[C@H](CN(C)C(=O)Cc2ccccc2)[C@@H](C)CN([C@H](C)CO)C(=O)c2cc(NC(=O)Nc3ccccc3)ccc2O1 | . | - | . | . | . | 31 | -
Cc1ccc(NC2=C(N3CCOCC3)C(=O)c3ccccc3C2=O)cc1 | - | - | - | - | - | 108 | 101
CCCN(CCC)C1CCc2ccc(O)cc2C1 (configuration not stated) | - | - | . | - | - | - | .
Cc1sc2nc(SCc3nnc(-c4cccs4)o3)n(C3CCCC3)c(=O)c2c1C | - | - | - | - | - | 31 | -
COc1ccc(S(=O)(=O)Nc2cccc3c2OC(CN(C)S(=O)(=O)c2ccccc2)C(C)CN(C(C)CO)C3=O)cc1 (configuration not stated) | . | . | . | - | - | . | .
SMILES | Mtb bLac sens | MazEF act | 3CLpro inhibitor | RN4220 kill | ugtP null kill | CCHF vOTU inh-1 | CCHF vOTU inh-2
O=C(O)CC1S/C(=N/N=C/c2ccc(-c3ccccc3[N+](=O)[O-])o2)NC1=O (configuration not stated) | - | - | - | . | . | 36 | -
C=CCOC(=O)C(=O)C=Cc1c(C)n(C)n(-c2ccccc2)c1=O | . | . | . | - | - | . | .
CCc1ccc([C@H]2C(C(=O)O)=C[C@@H](CC3CCCC3)N2S(=O)(=O)c2ccc(C)cc2)cc1 | - | - | . | - | - | 47 | -
CCNC(=O)N1CCN(c2ccc(N3CCN(C(=O)NCC)[C@@H](C)C3)c(C)c2)[C@H](C)C1 | . | . | . | . | . | 35 | -
Cc1c(C#N)c(O)[nH]c(=O)c1N=Nc1ccc(Cl)c(C(=O)O)c1 | - | - | - | - | - | 31 | -
CC(C)(C)c1ccc(/C=N/OCC(=O)NCc2ccc(F)cc2)cc1 | - | - | - | . | . | 46 | -
O=C1Cc2ccccc2C(=O)N1OCc1ccc(Cl)cc1Cl | - | - | - | . | . | 36 | -
COc1ccc(CNc2ccc3cn[nH]c3c2)c(OC)c1OC | - | - | - | - | - | 40 | -
Cc1[nH]n(-c2ccccc2)c(=O)c1C(c1cccc([N+](=O)[O-])c1)c1c(C)[nH]n(-c2ccccc2)c1=O | - | - | - | - | - | 41 | -
Cc1cc(C(=O)N/N=C2\CC(=O)c3ccccc32)c(C)n1-c1ccc(F)cc1 | - | - | - | . | . | 61 | -
O=C1c2ccc3c4c(ccc(c24)C(=O)N1NC(=O)C(F)(F)F)CC3 | - | - | - | - | - | - | .
Cc1ccc(C(=O)Cn2nnc3ccccc32)cc1 | - | - | - | - | - | - | .
CSCCC(NC(=O)C(=Cc1ccc(F)cc1)NC(C)=O)C(=O)O (configuration not stated) | . | . | . | - | - | . | .
CCS(=O)(=O)c1ccc(O)c(NC(=O)c2cc(-c3ccccn3)nc3ccccc23)c1 | - | - | . | - | - | 32 | -
C=CC1c2cccc(C)c2N(S(=O)(=O)c2ccc(C)cc2)C(c2ccc(OC(C)=O)cc2)C1(C#N)C#N (configuration not stated) | . | . | . | - | - | . | .
Cc1cc(C=NNC(=O)c2cccc(N(C)C)c2)c(C)n1-c1cc(C(=O)O)cc(C(=O)O)c1 | . | . | . | - | - | . | .
N/C(=N\O)c1cn(Cc2ccccc2Cl)c2ccccc12 | - | - | - | . | . | - | .
COc1ccc(OC)c(Nc2cc3ccccc3c(=O)[nH]2)c1 | - | - | . | - | - | 99 | 90
Oc1cc(NCCc2cccnc2)cc2cccnc12 | - | - | . | - | - | 41 | -
COc1ccc(C(=O)NN=Cc2ccc(OC)c(CN3CCN(c4ccc(F)cc4)CC3)c2)cc1 | . | . | . | - | - | . | .
Cc1cc(C)cc(C(=O)NN=Cc2ccoc2)c1 | . | . | . | - | - | . | .
Cc1ccc(-c2ccc(/C=N/N=C3/NC(=O)C(CC(=O)O)S3)o2)c([N+](=O)[O-])c1 (configuration not stated) | - | - | - | . | . | - | .
CC(=NOC(=O)c1ccc(Cl)cc1Cl)c1oc(C)nc1C | . | . | . | - | - | . | .
Cc1[nH][nH]c(=O)c1C(c1c(C)[nH][nH]c1=O)c1cn(Cc2ccccc2Cl)c2ccccc12 | . | 71 | - | - | - | 66 | -
CCCN(CC(=O)Nc1cccc(Br)c1)CC(=O)Nc1ccc(F)c(F)c1F | - | - | - | - | - | 37 | -
C=CCOc1c(Cl)cc(CNc2ccc(N(C)C)cc2)cc1OC | - | - | - | - | - | 69 | -
